The record followed here is the OligoGym collection.
Further: reference of the scale not given here.

For the first assay, the target named is TRMT1. Put plainly: pooled miR-30 sensor sort-seq; sequence = guide strand. To be noted: shRNA.
As for TAGTACAGAGGCACGTCCGGGA, the sensor-assay potency score (higher = more potent) is -0.101.

With TTGCGTGTCCTTCTCTCCTGGA, the sensor-assay potency score (higher = more potent) is -0.847. As to TCTCTGATAGTCGCTCCCGTTT, the sensor-assay potency score (higher = more potent) was -1.66.

As to TCTCCTGGAACCTTGATCTGGA, the sensor-assay potency score (higher = more potent) was -0.0549. TCGTTTGCAACCACAGATCTGA came in with a sensor-assay potency score (higher = more potent) of -0.44.

Sequence TCGGTGACTGTCGTCTCCTGGA yielded a sensor-assay potency score (higher = more potent) of -1.21.

For TCATTGAGCTGGACATTCCGGC, the sensor-assay potency score (higher = more potent) amounted to 0.0258. Same read-out and setting: the figure for TTGTTCTGAAGCAGCCTGCGTC is -0.663. Still for that read-out and setting: the figure for TAGTCTCTGATAGTCGCTCCCG is -0.643; for TTTGCGTGTCCTTCTCTCCTGG it is 0.33.

Another assay has as its target TRO. The assay is described as above. To be noted: shRNA.
In turn, TTGAGTGCACTGCCAAAGCTGA returned a sensor-assay potency score (higher = more potent) of -0.944.

TACACCACTAAAGCCAGCCGTG: the sensor-assay potency score (higher = more potent) is -1.01. The sequence TAGTATTAGATGCACTGCCAAA registered a sensor-assay potency score (higher = more potent) of -1.27.

Sequence TTGAGCACACTGCCAAAGCTGG displayed a sensor-assay potency score (higher = more potent) of -0.914. Still for that read-out and setting: the figure for TTGGTCAGCATTTGGAGTCTGG is 0.322; for TTGATGGGGATCTTTGTCTGGT it is -0.592. On the same count and under the same terms, the figure for TTGGGTGTGTCCTTGGTCGTTC is 0.127. For TTAGTAATAGTCTTTATAGGGG, the sensor-assay potency score (higher = more potent) was -0.72. The same measure, in the same setting: the figure for TTTCATCTTGCTAGTCTCGTGG is 0.184; for TAGTGCTCAGTGTACCACCAAA it is -1.66; for TAAAATGGCCACATCTCGCGGT it is 0.238. Same read-out and setting: the figure for TTCATCTTGCTAGTCTCGTGGT is 0.132.

For another assay, the target named is TRPC4. Described as above. To be noted: shRNA.
For TATGAGACTATTGTCATCTCGG, the sensor-assay potency score (higher = more potent) worked out at 0.182.

TTCTCTGGAACTTCTCGTCTGA registered a sensor-assay potency score (higher = more potent) of -0.126.

For the sequence TAGATGTTGAGTCTGGAGCGTG, the sensor-assay potency score (higher = more potent) is -0.516. Still for that read-out and setting: the figure for TTGAGTAGAACAACCAGAGAGA is -0.452. Same read-out and setting: the figure for TATTTCTCTCAAGTGGTCCTGC is 0.27; for TTGACGAGCAACTTCTTCTGAA it is 0.0812; for TTTGGTATTATAGGAACCGTGT it is -0.294. On the same count and under the same terms, as for TTCTTTTGCATGTTTCTCCTTT, the figure is 0.299; as for TTGAATGGACACACTCTCTTTC, -0.228; as for TAACACACATTGTTCACTGAGA, -0.436. In turn, TATTGTTCCAAAACTTTCTGGC came in with a sensor-assay potency score (higher = more potent) of 0.627.

On to TATACTAGAGTCCTCTTCTTTT, for which the sensor-assay potency score (higher = more potent) was -1.18.

Another assay concerns the target TRPM3. Described as above. To be noted: shRNA.
TTGTACAATTCCTCTAGTCTGG: the sensor-assay potency score (higher = more potent) was -0.181. On the same count and under the same terms, as for TTGTTCTTGAACTCCAAGCTGA, the figure is -0.171. Same read-out and setting: the figure for TTATTTTACCATCCTCTCGGGT is -0.671; for TAAAATGCTCTTTCTATCCAGG it is -0.366. Same read-out and setting: the figure for TTGTCTTCGAAGTTTCACCTCT is 0.148; for TTGTCTTTCATATTGACCGAAT it is -0.665.
